TDP1 cell noCPT – qHTS for Inhibitors of human tyrosyl-DNA phosphodiesterase 1 (TDP1): qHTS in cells in absence of CPT | AID 686978, 2013 | actives 15% (n = 420,000) | DT40 Tdp1-/- hTDP1 cells, no CPT, ATP luminescence, 48 h | Potency, µM (top dose mostly 46.2 µM), hits mostly inhibitors; also: nearly all actives have a fitted effect of over 55% in size
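Chicken DT40 Tdp1-/- cells stably complemented with human TDP1 were seeded at 400 cells/well with DMSO in place of 20 nM camptothecin. After compound pinning, cells grew at least 48 hr at 37 °C; viability read by CellTiter-Glo luminescence.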
TDP1 cell CPT – qHTS for Inhibitors of human tyrosyl-DNA phosphodiesterase 1 (TDP1): qHTS in cells in presence of CPT. chicken DT40 Tdp1-/-;hTDP1 cells + 20 nM CPT, ATP luminescence, 48 h. actives 12% (n = 420,000). Potency, µM (doses to about 46.2 µM), usual class: inhibitors; also: nearly all actives have a fitted effect of over 55% in size
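Chicken DT40 Tdp1-/- cells stably complemented with human TDP1 were seeded at 400 cells/well in medium containing 20 nM camptothecin, exposed to pin-transferred compounds, and grown at 37 °C for at least 48 hr. Viability was read as ATP luminescence.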
ATXN viability – Viability Counterscreen for Primary qHTS for Inhibitors of ATXN expression. S2 cells (HEK-293 line with an ATXN2-luciferase reporter) viability, CellTiter-Fluor protease fluorescence, 24 h. Potency, µM (titrated, usually from 56.7 µM), usual class: cytotoxic. actives 0.49% (n = 400,000). AID 651635, 2014; also: nearly all actives have a fitted effect of over 40% in size
TGFb SMAD3 inh – qHTS for Inhibitors of TGF-b; HepG2 CAGA-GFP TGF-b/SMAD3 reporter, GFP fluorescence, 18 h; TGF-beta stimulated, 500 pg/mL final; AID 588855, 2011; Potency, µM (highest dose often 46.1 µM), actives largely listed as inhibitors; actives 1.2% (n = 410,000); also: nearly all actives have a fitted effect of over 65% in size
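Cell-based qHTS in HEPG2 carrying a CAGA-GFP Smad reporter; compounds added before 500 pg/mL final TGF-beta, 18 h incubation at 37 degrees C, GFP fluorescence quantified per cell by imaging cytometry.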
HepG2 tox – qHTS for Inhibitors of TGF-b: Cytotox Counterscreen; HepG2 CAGA-GFP viability, ATP luminescence, 18 h; Potency, µM (top dose mostly 46.1 µM), most hits filed as cytotoxic; actives 0.76% (n = 410,000); AID 588856, 2011
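HepG2 CAGA-GFP cells (1000/well, DMEM with 1% FBS) received compound, then TGF-beta at 500 pg/mL final, and were incubated 18 hours at 37 degrees C. Viability was read by CellTiter-Glo luminescence. Media-only wells were set as complete cell-killing and DMSO as no toxicity.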
ATXN2 expr inh – Primary qHTS for Inhibitors of ATXN expression. HEK-293 ATXN2-luciferase reporter, luminescence, 24 h. Potency, µM (doses to about 57 µM), usual class: inhibitors. actives 0.72% (n = 360,000). AID 1745845, 2022; also: nearly all actives have a fitted effect of over 55% in size
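ATXN2-luciferase reporter cells (luciferase flanked by upstream and downstream ATXN2 gene portions) were treated 24 h at 37 °C with compounds at up to 57 uM. SteadyGlo luminescence gave expression; GF-AFC fluorescence gave viability.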
Hits are given with their value; – = inactive; ? = inconclusive; · = not tested or not shown; [ ] = dose if it differs, or a comment. The list is not random: actives were taken first. Their share in the collection is about 17%. Calls follow the shape of the dose curve; as a rule, active = well fitted curve in the direction sought with a large enough effect; inconclusive = small, poorly fitted or top-dose-only effect, or another doubt; inactive = no such curve, though single readings can be large; an effect the other way counts as inactive or inconclusive.

SMILES	TDP1 cell noCPT	TDP1 cell CPT	ATXN viability	TGFb SMAD3 inh	HepG2 tox	ATXN2 expr inh
COCCCNC(=O)C(C#N)c1nc2ccccc2nc1N1CCN(Cc2ccccc2)CC1 (centres undefined)	?	23.1µM	–	–	–	–
O=C(c1csnn1)N1CCC2(CC1)CN(Cc1cc(C(F)(F)F)cc(C(F)(F)F)c1)C2	–	–	·	·	·	·
CCOC(=O)N1CCC(N2CCCC(C(=O)c3ccc4cc(OC)ccc4c3)C2)CC1 (centres undefined)	15µM	23µM	–	?	–	–
NS(=O)(=O)c1cccc(NC(=S)NC(=O)C23CC4CC(CC(C4)C2)C3)c1	20.6µM	?	–	?	–	–
CC(C)Cc1nnc(NC(=O)CCC(=O)N2CCN(c3ccc([N+](=O)[O-])cc3)CC2)s1	18µM	15µM	?	?	–	–
O=C(COC(=O)/C=C/c1cc(Br)ccc1F)NC1CC1	–	–	–	–	–	–
CCCC(=O)N1CCN(c2ccc(NC(=O)c3ccc(Br)o3)cc2)CC1	–	–	–	–	–	–
CCOc1cc(C(=O)CSc2nnc(CNc3ccc(Cl)cc3)o2)ccc1NC(=O)CC	?	?	20µM	?	10µM	32µM
O=[N+]([O-])/C(C(Cl)=C(Cl)Cl)=C(/NC1CC1)Sc1ccccc1	23.1µM	?	?	–	–	–
COc1cccc(CNC(=O)CN2C(=O)N(c3c(C)cccc3C)S(=O)(=O)c3ccccc32)c1OC	16µM	16µM	–	–	–	–
COc1cccc(NC(=O)CCC2CCN(C(=O)c3cncs3)CC2)c1	–	–	?	–	–	–
CCOc1cc(/C=N/Nc2cc(C)nc(-n3nc(C)cc3C)n2)ccc1O	2.3µM	2.6µM	?	?	–	1.3µM
CC1(C)OC(=O)C2=C(C[C@@H](C3CCCCC3)O[C@H]2c2ccccc2)O1	16µM	?	?	·	·	–
CC(C)C(=O)NNC(=O)c1c(O)c2ccccc2[nH]c1=O	?	?	–	–	–	·
COc1cccc(-n2nc(C(C)=O)c(=O)[nH]c2=O)c1	–	–	–	–	–	–
Cc1ccc(N2C(N)=C(C#N)C3(C(=O)N(C)c4ccccc43)C3=C2CC(C)(C)CC3=O)cc1Cl (centres undefined)	16.4µM	?	–	–	–	–
Cc1cc(C)c(NS(=O)(=O)c2ccc3c(c2)NC(=O)CCS3)c(C)c1	15µM	?	–	–	–	–
Cn1c(=O)[nH]c(=O)c2c1nc(CN1CCN(c3cccc(Cl)c3)CC1)n2CCN1CCOCC1	?	–	?	–	–	–
CC(C)N1CCc2[nH]c(=S)[nH]c(=O)c2C1	16.4µM	?	–	–	–	–
Cc1ccc(N2CCN(c3cc(C)nc4nc(C)nn34)CC2)c(C)c1	?	–	–	–	–	–
Cc1nn(-c2cc(C)c3ccccc3n2)c2c1CCC2	23.1µM	?	–	–	–	–
CCOc1ccc(-c2nc(C#N)c(N3CCCCCC3)o2)cc1	?	21µM	–	?	–	–
O=C(c1ccc2c(c1)N(Cc1ccc(F)cc1)C(=O)c1ccccc1S2(=O)=O)N1CCCC1	16.4µM	23.1µM	–	–	–	–
Cc1c(CN(C)C)c2c(n1C)C(=O)c1ccc(Br)cc1-2	?	?	–	–	–	?
CC1(C(=O)NCc2cccc3ccccc23)CCN1Cc1ccc(OC(F)(F)F)cc1 (centres undefined)	?	?	?	?	–	–
SMILES	TDP1 cell noCPT	TDP1 cell CPT	ATXN viability	TGFb SMAD3 inh	HepG2 tox	ATXN2 expr inh
Cc1ccc2nc3c(c(Nc4ccccc4)c2c1)CCC3	?	?	–	12.6µM	–	–
Cc1[nH]c2ccccc2c1SCCNC(=O)c1ccc(S(=O)(=O)N2CCCC2)cc1	?	–	–	–	–	–
Cc1[nH]c(=O)c(Cc2ccccc2)c(O)c1C#N	–	–	–	–	–	–
COc1ccc2cc3c(N)nn(C(=O)c4cccc(F)c4)c3nc2c1	?	?	–	–	–	·
CCOC(=O)c1ccc(NC(=O)c2ccccc2N(C)S(=O)(=O)c2ccccc2)cc1	?	18.4µM	?	–	–	–
Cc1cc(Sc2nc(N)ncc2[N+](=O)[O-])ncn1	1.3µM	0.731µM	–	10µM	–	–[11.3 µM]
Cc1ccc(/C=C/c2onc(C)c2S(=O)(=O)N2CCC(C(=O)NCc3ccc(OC(C)C)cc3)CC2)cc1	–	?	·	–	–	·
CCOc1ccc(-n2nc(CO)c(C(=O)NCc3ccc(Cl)cc3)n2)cc1	–	–	·	–	–	·
CCOC(=O)c1c(C)nc2sc(C(N)=O)c(N)c2c1-c1ccc(OC)cc1	20.6µM	?	–	–	–	–
CCc1nnc(NC(=O)c2nc3nc(C)cc(C)n3n2)s1	–	–	–	–	–	–
Cc1cc(Sc2ccc([N+](=O)[O-])cn2)ccc1Br	?	–	·	–	–	–
CC(C)NC(=O)C1(C)CCCN1Cc1ccccc1C#N (centres undefined)	?	?	–	–	–	–
O=C(O)Cc1ccc(N2N=C(c3ccccc3)CC2=O)cc1	–	–	–	–	–	–
O=C1N=C(N2CCOCC2)S/C1=C\c1ccccc1OS(=O)(=O)c1ccccc1	8.2µM	12µM	–	–	–	·
O=S(=O)(c1ccc(F)cc1)N1CCN(C(=S)NCC2CCCO2)CC1 (centres undefined)	–	–	–	–	–	–
CC(C)(C)C(=O)NCCCC(=O)O	–	–	–	·	·	–
Cc1ccc(NC(=O)CSc2nc(-c3ccco3)cc(C(F)(F)F)n2)cc1	3.3µM	2.1µM	–	–	–	–

Screens as filed in PubChem BioAssay.
